A selection: hits, their analogues and other compounds. The true share with any hit is near 3.7%.
Tau fibril ThT – inhibitors of human tau fibril formation, thioflavin T binding | P10636 | recombinant tau K18 P301L, heparin-induced fibrillization, ThT fluorescence | Potency, µM (top dose mostly 57.4 µM), for inactives: at the highest dose activity, negative = inhibition, usual class: inhibitors | 270,000 compounds, 2.1% hits; also: % is scaled to controls: 0 for no effect and ±100 for the full control effect; nearly all actives have a fitted effect of over 55% in size
Target sequence (P10636 561-689 P618L limits assumed): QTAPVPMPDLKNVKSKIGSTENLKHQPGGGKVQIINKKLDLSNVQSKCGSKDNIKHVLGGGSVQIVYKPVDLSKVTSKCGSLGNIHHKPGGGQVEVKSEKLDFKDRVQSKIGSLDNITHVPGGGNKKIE
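Using a mix of unlabeled (15 uM) and Alexa 594-labeled (0.24 uM) tau K18 P301L, heparin-triggered fibrillization over 6 hr at 37 C was scored by ThT fluorescence.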
Tau fluor cs – counter-screen for tau fibril formation inhibitors. tau K18 P301L Alexa594 fluorescence, heparin fibrillization. 280,000 compounds, 0.93% hits. Potency, µM (highest dose often 57.7 µM), for inactives: top-dose activity change, negative = decrease; also: % is scaled to controls: 0 for no effect and ±100 for the full control effect; nearly all actives have a fitted effect of over 55% in size
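Human tau K18 P301L (15 uM unlabeled, 0.24 uM Alexa 594-labeled) in 100 mM sodium acetate pH 7 with 20 uM heparin, 6 hr at 37 C. ThT 30 uM added, 1 hr ambient; Alexa 594 FP and total fluorescence read at 555/632 nm.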
Tau fibril FP – tau fibrillization inhibition (FP). K18 P301L tau heparin fibrillization, Alexa594 FP, 6 h. 280,000 compounds, 0.39% hits. Potency, µM (doses to about 57.7 µM), for inactives: at the highest dose activity, negative = inhibition, usual class: inhibitors; also: % is scaled to controls: 0 for no effect and ±100 for the full control effect; nearly all actives have a fitted effect of over 55% in size
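Read-out: fluorescence polarization of Alexa 594-labeled tau (0.24 uM), 555 nm excitation, 632 nm emission. Mixtures held 15 uM unlabeled K18 P301L, compound and 20 uM heparin, pH 7 acetate buffer, incubated 6 hr at 37 C.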
HTT ATP protect – protects HTT-Q103 PC12 cells, measured by ATP | PC12 HTT-Q103 induced, cytoprotection, ATP luminescence, 40 h | Potency, µM (doses to about 56.4 µM), without a hit: cytoprotection (ATP increase), most hits filed as activators | 230,000 compounds, 0.14% hits | AID 1471; also: % of control where 0% means no effect; nearly all actives have a fitted effect of over 45% in size
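ATP quantification (ATPlite) reports survival of PC12 cells in which tebufenozide, 100 nM final, switches on Htt exon 1 with 103 glutamines linked to GFP; compounds are titrated.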
HTT aggregate – reduces HttQ103-GFP aggregates in PC12 cells; Potency, µM (top dose mostly 46.1 µM), for the others: at the highest dose activity change, negative = inhibition, actives largely listed as inhibitors; PC12 HttQ103-GFP aggregates, Acumen cytometry, 40 h; 220,000 compounds, 1.1% hits; also: % is scaled to controls: 0 for no effect and ±100 for the full control effect; nearly all actives have a fitted effect of over 60% in size
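PC12 cells with ecdysone-inducible HTT exon1 Q103-GFP, induced by 100 nM tebufenozide, given compounds in a concentration series. GFP aggregates (1–25 um, 6 SD above background) counted in lysates by laser-scanning cytometry, 488 nm excitation.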
* = called active by the depositor; ? = inconclusive; / = no result shown; [ ] = another dose, or the depositor's remark. Calls follow the shape of the dose curve; as a rule, active = well fitted curve in the direction sought with a large enough effect; inconclusive = small, poorly fitted or top-dose-only effect, or another doubt; inactive = no such curve, though single readings can be large; an effect the other way counts as inactive or inconclusive. Potency is read from the fitted curve at half-maximal effect.

SMILES	Tau fibril ThT	Tau fluor cs	Tau fibril FP	HTT ATP protect	HTT aggregate
O=[N+]([O-])c1cc(CN2CCCC2)c2cccnc2c1O	16µM*	-23%	-14%	/	?
CCOC(=O)C1CCN(C(=O)c2c(C)oc3c2C(=O)c2ccccc2C3=O)CC1	-15%	-18%	-2%	/	-1%
CC(C)CSC1=NSC2=NC(=O)/C(=C\c3coc4ccccc4c3=O)C(=N)N12	28µM*	?	?	-68%	8%
C=C(C)COc1ccc(-c2[nH]ncc2-c2ccc(OC)c(OC)c2)c(O)c1	-10%	25µM*[quencher]	8%	-22%[10 µM]	-31%
CCNc1ccc(C(=O)NN=C2CCCC2)cc1[N+](=O)[O-]	8.9µM*	-18%	4%	-83%	?
C(=C\c1ccco1)/C=N/n1cnnc1	25µM*	-29%	32µM*	-4%	28%
COc1ccc(OC)c(CNS(=O)(=O)c2ccc3[nH]c4c(c3c2)CCCCC4)c1	-13%	?	10%	/	/
COc1ccc(C(=O)c2c(C(F)(F)F)oc3c2C(=O)c2ccccc2C3=O)cc1	?	?	?	-85%	3.2µM*
O=S(=O)(c1ccccc1)n1ccc2ccccc21	4%	10%	2%	6%	11µM*
O=C(NCc1cccnc1)[C@@H]1[C@@H](C(=O)O)[C@H]2CC[C@@H]1O2	/	/	/	-2%[10 µM]	/
CC(=O)N(c1ccc2oc(=O)sc2c1)S(=O)(=O)c1ccccc1	?	-16%	-11%	26%	12%
COc1ccc(-c2csc(N3N=C(C)C(C)C3=O)n2)cc1 (stereo unspecified)	?	-10%	3%	-128%	-26%
CN1CCc2c(sc3ncn4nc(-c5ccccc5O)nc4c23)C1	28µM*	-26%	?	24%	23%
CS(=O)(=O)c1ccc2nc(N)sc2c1	-12%	-8%	-7%	-5%	-4%
CNC(=S)N/N=C/c1cn(CCOc2ccccc2OC)c2ccccc12	?	?	?	-33%[10 µM]	?
Cc1nn(-c2ccccc2)c(N)c1N=Nc1cccnc1	?	-11%	-2%	-11%[10 µM]	2%
CSc1ccc(CCNC(=O)CCc2c(C)nc3c4cccnc4nn3c2C)cc1	-5%	0%	12%	/	/
CC(=O)C1(C)CC2=C(CCCC2(C)C)CC1C (stereo unspecified)	/	/	/	-2%	/
COc1ccc(NC(=O)c2cccs2)cc1	-13%	-2%	0%	-8%[1.9 µM]	-4%
Nc1cc([N+](=O)[O-])ccc1Nc1ccc(O)cc1	13µM*	20µM*[quencher]	?	7%[10 µM]	-31%[9.22 µM]
CC(NC(=O)Nc1ccc(O)cc1)(C(F)(F)F)C(F)(F)F	22µM*	?	?	1%[10 µM]	10%
CC(C)OCCCNC1=C(Cl)C(=O)c2ccccc2C1=O	13µM*	?	7%	-2%[10 µM]	-14%[9.22 µM]
Cc1c(Cl)cc(C(C)(C)C)c(O)c1Cc1c(C)c(Cl)cc(C(C)(C)C)c1O	/	/	/	5%[10 µM]	/
O=C1C=CC(=O)C(C2=C3C(=O)N(CCc4ccccc4)CC(=O)N3CCC2)=C1	16µM*	?	?	/	7.1µM*
Cn1c(=O)n2n(c1=O)[C@H]1[C@H](O)[C@H]3O[C@@H]3/C(=N/OC[C@@H](O)COCc3ccco3)[C@@H]1CC2	-12%[11.5 µM]	-11%[11.6 µM]	1%[11.6 µM]	15%[10 µM]	/
CCOc1cc(N2CCOCC2)c(OCC)cc1NC(=O)c1ccccc1C	-1%	-6%	8%	-25%	8%
O=C(O)c1cccc(-c2ccc(/C=N/NC(=O)c3cccnc3)o2)c1	?	-3%	3%	7%[10 µM]	4%

Screens: PubChem, National Center for Advancing Translational Sciences (NCATS)
